# Source: PubChem BioAssay (NCATS)
# Inconclusive results are not listed. A call without a number means that no potency is given here. Calls of active or inactive are those of the source. Calls follow the shape of the dose curve; as a rule, active = well fitted inhibition curve with a large enough effect; inconclusive = small, poorly fitted or top-dose-only effect; inactive = flat fitted curve, though single readings scatter.
# What was measured:
# Test in all cases: qHTS profiling for inhibitors of Plasmodium falciparum proliferation (AID 504749); also: nearly all actives have a fitted effect of over 60% in size
# Details in all cases: P. falciparum in erythrocytes, SYBR Green DNA, 72 h; series mostly up to 28.7 µM
# CP335 = tested on: CP335
# How it was run: (§1)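 Quantitative HTS: compounds pinned into medium, infected erythrocytes added (0.3% parasitemia, 2.5% hematocrit), 72 h culture at 37 C under 5% CO2. Saponin/Triton lysis with SYBR Green I, overnight RT, then fluorescence read.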
# DFO2036 = tested on: DFO2036
# How it was run: as §1
# DIV14 = tested on: DIV14
# How it was run: as §1
# DIV17 = tested on: DIV17
# How it was run: as §1
# DIV30 = tested on: DIV30
# How it was run: as §1
# Dd2 = tested on: Dd2
# How it was run: as §1
# FAB9 = tested on: FAB9
# How it was run: as §1
# GB4 = tested on: GB4
# How it was run: as §1
# HB3 = tested on: HB3
# How it was run: as §1
# ICS = tested on: ICS
# How it was run: as §1
# JCK = tested on: JCK
# How it was run: as §1
# N140 = tested on: N140
# How it was run: as §1
# P93_24 = tested on: P93_24
# How it was run: as §1
# P94_40 = tested on: P94_40
# How it was run: as §1
# PAD = tested on: PAD
# How it was run: as §1
# PC15 = tested on: PC15
# How it was run: as §1
# PC26 = tested on: PC26
# How it was run: as §1
# PC49 = tested on: PC49
# How it was run: as §1
# SC27B = tested on: SC27B
# How it was run: as §1
# ECU = tested on: ECU
# How it was run: as §1
# Potency is read from the fitted curve at half-maximal effect.
Structure (SMILES),Potency (CP335),Potency (DFO2036),Potency (DIV14),Potency (DIV17),Potency (DIV30),Potency (Dd2),Potency (FAB9),Potency (GB4),Potency (HB3),Potency (ICS),Potency (JCK),Potency (N140),Potency (P93_24),Potency (P94_40),Potency (PAD),Potency (PC15),Potency (PC26),Potency (PC49),Potency (SC27B),Potency (ECU)
O=C1O[C@H]([C@@H](O)CO)C(O)=C1O,inactive,inactive,inactive,inactive,inactive,inactive,inactive,inactive,inactive,inactive,inactive,inactive,inactive,inactive,inactive,inactive,inactive,inactive,inactive,
CCN(CC)CCNC(=O)c1c(C)[nH]c(/C=C2\C(=O)Nc3ccc(F)cc32)c1C,12 µM (active),8.91 µM (active),4.78 µM (active),5.36 µM (active),13.5 µM (active),11.2 µM (active),,7.57 µM (active),8.91 µM (active),3.98 µM (active),,8.91 µM (active),6.31 µM (active),7.94 µM (active),5.01 µM (active),8.91 µM (active),5.36 µM (active),,12.6 µM (active),7.94 µM (active)
C[C@H]1O[C@@H](n2cc(F)c(=O)[nH]c2=O)[C@H](O)[C@@H]1O,inactive,inactive,inactive,inactive,inactive,inactive,inactive,inactive,inactive,,inactive,inactive,inactive,inactive,inactive,inactive,inactive,inactive,inactive,inactive
CCCCN(CCCC)CC(O)c1cc(Cl)cc2c1-c1ccc(Cl)cc1/C2=C/c1ccc(Cl)cc1 (centres undefined),0.0239 µM (active),0.0126 µM (active),,0.0135 µM (active),0.0067 µM (active),0.0089 µM (active),0.316 µM (active),,0.0141 µM (active),0.0014 µM (active),,0.0045 µM (active),0.0126 µM (active),0.005 µM (active),0.0056 µM (active),0.0112 µM (active),,,0.0112 µM (active),0.0056 µM (active)
CCCCOC(=O)c1ccc(O)cc1,inactive,inactive,inactive,inactive,inactive,inactive,inactive,inactive,inactive,,inactive,inactive,inactive,inactive,inactive,inactive,inactive,inactive,inactive,inactive
CC1(C)CO[C@@H](CC(=O)O)CN1,inactive,inactive,inactive,inactive,inactive,inactive,inactive,inactive,inactive,inactive,inactive,inactive,inactive,inactive,inactive,inactive,inactive,inactive,inactive,inactive
CNC(=O)Oc1ccc2c(c1)[C@]1(C)CCN(C)[C@@H]1N2C,7.57 µM (active),2.24 µM (active),,4.26 µM (active),,,2 µM (active),4.78 µM (active),2 µM (active),,2.82 µM (active),1.78 µM (active),1.58 µM (active),1.58 µM (active),1.41 µM (active),1.78 µM (active),,2 µM (active),,1.78 µM (active)
C[C@@H]1CN(c2c(F)c(F)c3c(=O)c(C(=O)O)cn(C4CC4)c3c2F)C[C@H](C)N1,inactive,inactive,inactive,inactive,inactive,inactive,inactive,inactive,inactive,inactive,inactive,inactive,inactive,inactive,inactive,inactive,inactive,inactive,inactive,inactive
O=C(O)CN1C(=O)c2cccc3cccc(c23)C1=O,inactive,inactive,inactive,inactive,inactive,inactive,inactive,,inactive,inactive,inactive,inactive,,,inactive,inactive,inactive,inactive,inactive,inactive
Nc1nc2c(ncn2CCC(CO)CO)c(=O)[nH]1,inactive,inactive,inactive,inactive,inactive,inactive,inactive,inactive,inactive,inactive,inactive,inactive,inactive,inactive,inactive,inactive,inactive,inactive,inactive,inactive
O=C1OC(OC(=O)c2cccnc2Nc2cccc(C(F)(F)F)c2)c2ccccc21 (centres undefined),inactive,inactive,inactive,inactive,inactive,inactive,inactive,inactive,inactive,inactive,inactive,inactive,inactive,inactive,inactive,inactive,inactive,inactive,inactive,inactive
COc1cc(C)c(Cc2cnc(N)nc2N)cc1OC,inactive,inactive,inactive,inactive,inactive,inactive,5.62 µM (active),3.79 µM (active),,inactive,inactive,inactive,inactive,inactive,inactive,inactive,inactive,inactive,inactive,5.01 µM (active)
CNCCC(Oc1ccc(C(F)(F)F)cc1)c1ccccc1 (centres undefined),,inactive,3.01 µM (active),6.75 µM (active),6.75 µM (active),,inactive,13.5 µM (active),inactive,7.94 µM (active),,,,,,,,,,
CCOc1nc2cccc(C(=O)O)c2n1Cc1ccc(-c2ccccc2-c2nn[nH]n2)cc1,inactive,inactive,,,,inactive,inactive,inactive,inactive,,inactive,,inactive,,inactive,inactive,,inactive,11.2 µM (active),
